Reference: PubChem BioAssay (NCI)
The panel holds about 79,000 compounds, 15% with a hit somewhere; the sample as a whole holds those more often. No stated cut-off is given here; in the data, active means growth inhibition above about 70%; inactive means the rest.

Legend:
[1] = NCI Yeast Anticancer Drug Screen. Data for the rad50 strain (AID 155);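 further: 0% = growth of vehicle-only cultures of the same strain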; conditions: S. cerevisiae rad50 strain growth inhibition; at 50.0 µM; active compounds read high
Method in brief: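 Cells are treated with compound, grown, and their growth is then scored against vehicle-only cultures of the same repair-deficient yeast strain.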

[2] = NCI Yeast Anticancer Drug Screen. Data for the mec2-1 strain (AID 157); conditions: S. cerevisiae mec2-1 strain, at 50.0 µM, active compounds read high
Method in brief: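 Using mec2-1 yeast: add compound, measure growth, express inhibition versus vehicle-treated cultures.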

[3] = NCI Yeast Anticancer Drug Screen. Data for the sgs1 mgt1 strain (AID 161);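 further: 0% = growth of cultures given vehicle only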; conditions: S. cerevisiae sgs1 mgt1 strain, at 50.0 µM, active compounds read high
Method in brief: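 Percent growth inhibition was derived by comparing compound-exposed mutant yeast with vehicle-exposed cultures. The strain carries alterations in DNA damage repair.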

[4] = NCI Yeast Anticancer Drug Screen. Data for the cln2 rad14 strain (AID 165);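 further: 0% = growth equal to vehicle treated cultures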; conditions: S. cerevisiae cln2 rad14 strain, at 50.0 µM, active compounds read high
Method in brief: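 Yeast strain cln2 rad14, bearing defects in cell cycle control and DNA repair, serves as the test system; values reflect growth inhibition compared with vehicle.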

[5] = NCI Yeast Anticancer Drug Screen. Data for the bub3 strain (AID 167); conditions: S. cerevisiae bub3 mutant strain, at 50.0 µM, active compounds read high
Method in brief: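 Part of a panel of yeast mutants defective in DNA damage repair or cell cycle regulation. Each strain is grown with compound, and inhibition is calculated relative to solvent-treated cultures.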

[6] = NCI Yeast Anticancer Drug Screen. Data for the mlh1 rad18 strain (AID 175); conditions: S. cerevisiae mlh1 rad18 strain growth inhibition; at 50.0 µM; active compounds read high
Method in brief: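 Steps: expose repair-defective yeast to compound; measure growth; express inhibition against vehicle-treated controls.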

Measured: growth inhibition

CC(C)(N)C(=O)N[C@@H]1C(=O)N2[C@@H]1SC(C)(C)[C@@H]2C(=O)O
inactive: [1] 8.4% | [2] 3.55% | [3] -19.2% | [4] -0.95% | [5] 5.9% | [6] 4%

O=P(O)(O)c1ccccc1Oc1ccccc1
inactive: [1] 7.8% | [2] 7.55% | [3] 26.3% | [4] 29.1% | [5] 8.05% | [6] 6.95%

COCC(=O)c1ccccc1
inactive: [1] 14.3% | [2] 1.7% | [3] 5.3% | [4] 6% | [5] -0.65% | [6] 32.9%

Cc1ccc(-c2nc3ccccc3c(=O)o2)cc1
inactive: [1] 11.4% | [2] -9.05% | [3] -6.05% | [4] -8.6% | [5] 4.75% | [6] 14.3%

CCCC(=O)C(C)(C)C
inactive: [1] 18.2% | [2] -12.4% | [3] -35% | [4] -41.5% | [5] -22.1% | [6] 6.75%

O=C(O)C1Cc2nc[nH]c2CN1CO (stereo not given)
inactive: [1] 6.1% | [2] -8.8% | [3] -19.8% | [4] 3.95% | [5] 23.7% | [6] 8%

CCC1(O)CC2CN(CCc3c([nH]c4ccccc34)C(C(=O)OC)(c3cc4c(cc3OC)N(C)C3C(O)(C(=O)NCCSSCCNC(=O)C5(O)C(O)C6(CC)C=CCN7CCC8(c9cc(C%10(C(=O)OC)CC%11CN(CCc%12c%10[nH]c%10ccccc%12%10)CC(O)(CC)C%11)c(OC)cc9N(C)C58)C76)C(O)C5(CC)C=CCN6CCC43C65)C2)C1 (stereo not given)
inactive: [1] 23.4% | [2] 11.4% | [3] 24.9% | [4] 42.8% | [5] 40.1% | [6] 37.6%

COc1ccc(C(=O)N/N=C/c2ccccc2Cl)cc1
inactive: [1] 1% | [2] 0.45% | [3] 19.1% | [4] -10.6% | [5] 19.4% | [6] 18.4%

O=C(CCl)Oc1cccc2cccnc12
inactive: [1] -8.75% | [2] 9% | [3] -1.35% | [4] -12.2% | [5] -2.45% | [6] -2.75%

CCN(CC)CCS(=O)(=O)CCS(=O)(=O)CCN(CC)CC
inactive: [1] 18.5% | [2] 10.9% | [3] 25.2% | [4] 25.2% | [5] 4.4% | [6] 14.2%

O=P1(O)Oc2ccc3ccccc3c2-c2c(ccc3ccccc23)O1
inactive: [1] -0.4% | [2] 30.3% | [3] -6.1% | [4] -16.9% | [5] 19.4% | [6] 15.7%

O=C1OC(C2Cc3cc4c(cc3C2=O)CCC4)c2ccccc21 (stereo not given)
inactive: [1] -33.1% | [2] -25.4% | [3] -7.75% | [4] -2.55% | [5] -18.9% | [6] -13.4%

CCOC(=O)c1cnc2cc3c(cc2c1Nc1cccc(C)c1)OCO3
inactive: [1] -9.9% | [2] -5% | [3] -5.85% | [4] -57.8% | [5] -1.45% | [6] -6%

O=C1C2C3(CCl)C1C23CCl (stereo not given)
inactive: [1] 23.9% | [2] 46.6% | [3] 37.6% | [4] 10.4% | [5] 18.2% | [6] 40.6%

NC(=S)N/C=C(/c1ccc(Cl)cc1Cl)S(=O)(=O)Cc1ccc(Cl)cc1Cl
inactive: [1] 6.85% | [2] -6.7% | [3] 9.6% | [4] 6.95% | [5] 0.2% | [6] 9.7%

COC(=O)/C=C/c1ccccc1
inactive: [1] 17.4% | [2] -14.3% | [3] -15.6% | [4] -1.2% | [5] -27.9% | [6] 19.4%

O=Nc1ccc(O)cc1O
inactive: [1] 16.9% | [2] 2.5% | [3] 1.15% | [4] -38.6% | [5] 33.3% | [6] 19.1%

COC(=O)C(=O)c1c2ccccc2n2ccc3c4ccccc4[nH]c3c12
inactive: [1] 25.9% | [2] 8.9% | [3] -5.75% | [4] 10.1% | [5] 9.6% | [6] 10.5%

Cc1ccc(OCc2cccc(Cl)c2)cc1
inactive: [1] 17.8% | [2] -10.4% | [3] 2.5% | [4] -2.9% | [5] -42.1% | [6] -11.3%

OC(CCN1CC2CCC(CC2)C1)(Cc1ccccc1)c1ccc(F)cc1 (stereo not given)
inactive: [1] -3.8% | [2] -7.9% | [3] 23.1% | [4] -5.15% | [5] 22.6% | [6] -7.25%

CCC(C(=O)O)(C(C)C)C(C)C
inactive: [1] 5.8% | [2] 30.9% | [3] 12.9% | [4] 12.4% | [5] -0.05% | [6] 8.1%

CC12C=CC(=O)C=C1CCC1C3CC(F)C(O)(C(=O)CO)C3(C)CC(O)C12F (stereo not given)
inactive: [1] -6.35% | [2] 2.25% | [3] 3.25% | [4] 25.2% | [5] 14.8% | [6] 3.3%

CCOC(=O)NC(=O)c1cn(CCN2CCN(C(=O)CCCCCCCCCCNc3ncnc4nc[nH]c34)CC2)c(=O)[nH]c1=O
inactive: [1] -18.5% | [2] -6.75% | [3] -12.8% | [4] -25.6% | [5] 0.05% | [6] -14.2%

CCCNC(=O)Oc1ccccc1C(N)=O
inactive: [1] -3.35% | [2] -20.1% | [3] -4.4% | [4] -44% | [5] 8% | [6] -5.75%

N#C/C(=C/O)c1ccccc1
inactive: [1] 1.65% | [2] 4.4% | [3] -0.75% | [4] 3.1% | [5] 5.6% | [6] -13.7%

Cc1ccc(N=Nc2ccc(C)cc2NC(=O)c2ccc(Cl)cc2Cl)cc1
inactive: [1] 9.2% | [2] -9.7% | [3] 9.1% | [4] 4.55% | [5] -1.55% | [6] 18.2%

C=CCNC(=O)C[n+]1cccc(C(=O)Nc2ccccc2)c1
inactive: [1] 1.65% | [2] -18.2% | [3] 5.4% | [4] 23.2% | [5] 5.95% | [6] -0.95%

O=C(Nc1ccccc1)OCc1cnc2ccccc2c1
inactive: [1] 6.05% | [2] -22.6% | [3] 9.2% | [4] -9.4% | [5] 3.05% | [6] -2.8%

COc1ccc(C(=O)c2ccccc2C)cc1OC
inactive: [1] 1.65% | [2] 0.1% | [3] -1.15% | [4] 28.1% | [5] 36.5% | [6] 0.15%

COc1ccc2c(c1)NC(c1ccccc1C(=O)O)c1cccn1-2 (stereo not given)
inactive: [1] 0.55% | [2] -20.9% | [3] 12.3% | [4] 5.75% | [5] 23.6% | [6] 5.6%

O=C1c2cccc3cccc(c23)C(=O)N1CCCN(CCO)CCO
inactive: [1] -1.25% | [2] 4.25% | [3] -4.35% | [4] 7.95% | [5] -7.6% | [6] 14.2%

NC(=O)/N=C/c1c(O)c2ccccc2oc1=O
inactive: [1] 9.6% | [2] -0.8% | [3] -11.6% | [4] -3.35% | [5] -42% | [6] -3.1%

CCOC(=O)/C(=C\c1c(C)[nH]c2ccccc12)P(=O)(OCC)OCC
inactive: [1] -15.2% | [2] -15.7% | [3] -22.9% | [4] -0.3% | [5] -8.95% | [6] 11.5%

NCCN1CCCCCc2ccccc21
inactive: [1] -63.2% | [2] -53% | [3] -49.8% | [4] -17.4% | [5] -41.1% | [6] -39.3%

Cn1c(=O)c2cc(O)cnc2n(C)c1=O
inactive: [1] 4.8% | [2] -5.8% | [3] 0.3% | [4] -14.7% | [5] -7.35% | [6] -3%

O=C(CNC(=O)OCc1ccccc1)NCCNCCNC(=O)CNC(=O)OCc1ccccc1
inactive: [1] -26.9% | [2] 6.7% | [3] -5.65% | [4] 36.2% | [5] 8.45% | [6] -0.4%

CCN(CC)CCOc1ccc(C)c2c1C(=O)CC2
inactive: [1] -27.6% | [2] -9.2% | [3] -8.45% | [4] -8.7% | [5] 21.4% | [6] -23.6%

C1CC2(CC3(C1)SCCS3)SCCS2
inactive: [1] -0.3% | [2] 7.2% | [3] -0.85% | [4] -12.3% | [5] 1.55% | [6] 0.05%

CN(C)/N=C/c1cn(C)c(=O)n(C)c1=O
inactive: [1] 0.15% | [2] 3% | [3] 5.75% | [4] -5.55% | [5] -20.3% | [6] 1.85%

CC(C)Oc1ccc(C(N)=S)c2ccccc12
inactive: [1] -0.55% | [2] 4.75% | [3] -0.85% | [4] -29.1% | [5] -1% | [6] 14.1%
